For 23 molecules, growth inhibition results are on record in PubChem BioAssay (NCI).

This is part of a sample that, as a whole, favours compounds with a hit. Of some 79,000 tested, about 15% had one in any assay. Unmarked numbers belong to inactive results. Calls of active or inactive are those of the source. Cut-off read from the data, not from the text of the source: active = growth inhibition above about 70%; inactive = the rest.

Assay [1] is described as follows: NCI Yeast Anticancer Drug Screen. Data for the rad50 strain (AID 155).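 Note: 0% = growth of vehicle-only cultures of the same strain.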 The conditions noted are these: S. cerevisiae rad50 strain growth inhibition; at 50.0 µM; hits give high values. Summed up: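 Genetically altered yeast (DNA repair pathway); compound treatment; growth inhibition vs vehicle ctrl.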
Assay [2] in a line: NCI Yeast Anticancer Drug Screen. Data for the mec2-1 strain (AID 157). The conditions noted are these: S. cerevisiae mec2-1 strain, at 50.0 µM, hits give high values. The method, boiled down:
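Using mec2-1 yeast: add compound, measure growth, express inhibition versus vehicle-treated cultures.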

Assay [3] can be described thus: NCI Yeast Anticancer Drug Screen. Data for the sgs1 mgt1 strain (AID 161).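 Note: 0% = growth of cultures given vehicle only.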 The conditions noted are these: S. cerevisiae sgs1 mgt1 strain, at 50.0 µM, hits give high values. Summed up: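 This yeast growth screen uses a strain with defined DNA-repair lesions; compound-treated growth is compared with vehicle-treated growth.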
The nature of assay [4]: NCI Yeast Anticancer Drug Screen. Data for the cln2 rad14 strain (AID 165).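 Note: 0% = growth equal to vehicle treated cultures.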 The following applies: S. cerevisiae cln2 rad14 strain, at 50.0 µM, hits give high values. The method, boiled down:
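Yeast strain cln2 rad14, bearing defects in cell cycle control and DNA repair, serves as the test system; values reflect growth inhibition compared with vehicle.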

The nature of assay [5]: NCI Yeast Anticancer Drug Screen. Data for the bub3 strain (AID 167). The following applies: S. cerevisiae bub3 mutant strain, at 50.0 µM, hits give high values. Summed up: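 Yeast carrying a defined mutation is treated with each compound, and growth is compared with that of vehicle-exposed cells to give inhibition.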
Assay [6] can be described thus: NCI Yeast Anticancer Drug Screen. Data for the mlh1 rad18 strain (AID 175). The following applies: S. cerevisiae mlh1 rad18 strain growth inhibition; at 50.0 µM; hits give high values. The method, boiled down: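 Steps: expose repair-defective yeast to compound; measure growth; express inhibition against vehicle-treated controls.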

Consider `CCNCC(=O)Nc1ccccc1C(=O)OCC`, for which the growth inhibition in assay [1] was -2.7%; in assay [2], 14%; in assay [3], 0.2%; in assay [4], -22.5%; in assay [5], 8.6%; in assay [6] it was 10.1%.

Consider `OC(CC(c1ccccc1)c1cccc2ccccc12)(c1ccccc1)c1ccccc1` (stereo not drawn), for which the growth inhibition in assay [1] was -12.8%; in assay [2], -17.9%; in assay [3], -14.6%; in assay [4], -7.65%; in assay [5] it was -28.4%; in assay [6], 3.3%.

Regarding `O=C(N/N=C\c1coc([N+](=O)[O-])c1)N/N=C/c1ccoc1`, the growth inhibition was 0.75% in assay [1]; 14.2% in assay [2]; 3.65% in assay [3]; -25.7% in assay [4]; -8.35% in assay [5]; 1.1% in assay [6].

With `CC(C)SSC(=O)N1CCCC1C(=O)O` (stereo not drawn), the growth inhibition is -1.6% in assay [1]; 3.05% in assay [2]; -5.45% in assay [3]; -30.9% in assay [4]; -1% in assay [5]; -1.7% in assay [6].

Consider `COC(=O)CCC(=O)NCC(=O)OCc1ccccc1`, for which the growth inhibition in assay [1] was 0.55%; in assay [2] it was -1.85%; in assay [3] it was -13.9%; in assay [4], 3.05%; in assay [5] it was -11.8%; in assay [6], 19.2%.

Take `O=C1c2ccccc2-c2ccc(N=Cc3cccs3)cc21`: the growth inhibition in assay [1] is 30.9%; in assay [2] it was -5.65%; in assay [3], -3.35%; in assay [4] it was 9.4%; in assay [5] it was 33.5%; in assay [6], 11.7%.

`Clc1ccc(-c2nnc(-c3ccncc3)o2)c(Cl)c1`: the growth inhibition was 18.1% in assay [1]; -4.5% in assay [2]; 17.9% in assay [3]; -1.6% in assay [4]; 27.2% in assay [5]; 15.6% in assay [6].

As for `COc1ccc2nccc(Cl)c2c1`, the growth inhibition is 12.2% in assay [1]; 12.3% in assay [2]; 1.6% in assay [3]; -6.55% in assay [4]; 15.2% in assay [5]; 6.45% in assay [6].

With `NC(=O)c1cnn(CCO)c1N`, the growth inhibition in assay [1] was 0.2%; in assay [2], -3.35%; in assay [3], 2.55%; in assay [4], -15.6%; in assay [5], 2.85%; in assay [6] it was 12.6%.

In the case of `CCCC[N+](C)(CCCC)CCCC`, the growth inhibition in assay [1] was 9.15%; in assay [2], 9.65%; in assay [3], 7.8%; in assay [4], -1.15%; in assay [5] it was 14.2%; in assay [6], 3.3%.

With `COc1nsc2ccc(C(C)C(N)=O)cc12` (stereo not drawn), the growth inhibition in assay [1] was -35.5%; in assay [2], 3.8%; in assay [3] it was -9.1%; in assay [4], -22.4%; in assay [5], -2.25%; in assay [6] it was -4.4%.

Take `COc1ccc(CC2(Cc3ccc(OC)cc3)CCOC2=O)cc1`: the growth inhibition is -23.1% in assay [1]; -31.9% in assay [2]; -16.1% in assay [3]; 1.2% in assay [4]; 2.25% in assay [5]; -31.4% in assay [6].

`CCN(CC)C(CC(=O)c1ccccc1)C(=O)c1ccccc1` (stereo not drawn): the growth inhibition is 23.9% in assay [1]; 16.5% in assay [2]; 13.2% in assay [3]; -10% in assay [4]; 13.3% in assay [5]; 49.6% in assay [6].

With `O=[N+]([O-])c1cc2ccccc2nc1-c1ccccc1`, the growth inhibition was 15.6% in assay [1]; 4.2% in assay [2]; -0.55% in assay [3]; 6.95% in assay [4]; 6.15% in assay [6].

Consider `Cc1ccc(C(=O)NCCN2CCCC2)c([N+](=O)[O-])c1OCc1ccccc1`, for which the growth inhibition in assay [1] was 6.15%; in assay [2], -20%; in assay [3], 4.8%; in assay [4], -22.9%; in assay [6] it was -5.8%.

Consider `COc1ccc(S(=O)(=O)c2ccc(F)cc2)cc1`, for which the growth inhibition in assay [1] is -22.1%; in assay [2], -14.2%; in assay [3], -3.65%; in assay [4], -5.8%; in assay [6], -21.4%.

For the molecule `Cc1nc(N)nc(-c2ccccc2)c1N=Nc1cc(Cl)cc(Cl)c1`, the growth inhibition is 5.95% in assay [1]; -8.3% in assay [2]; -3.65% in assay [3]; -6.45% in assay [4]; 7.45% in assay [6].

Regarding `C[N+](C)(C)CCOC(=O)C(c1ccccc1)C1(O)CCCC1` (stereo not drawn), the growth inhibition was 33.6% in assay [1]; -16.1% in assay [2]; 12.7% in assay [3]; -24.4% in assay [4]; 22.3% in assay [6].

In the case of `CC1=CC(=O)N(n2c(-c3ccccc3)n[nH]c2=O)C1=O`, the growth inhibition is -26.9% in assay [1]; -12.9% in assay [2]; -4.45% in assay [3]; 7.95% in assay [4]; 5.3% in assay [6].

As for `COc1ccc(-c2cc(C(O)C3CCCCN3)c3ccccc3n2)cc1` (stereo not drawn), the growth inhibition in assay [1] is 4.15%; in assay [2], -42%; in assay [3], -20.9%; in assay [4] it was 11.7%; in assay [6], -10.1%.

Regarding `Cc1ccc(OCC(=O)C2CSc3ccc(Cl)cc32)cc1` (stereo not drawn), the growth inhibition in assay [1] was 67.8%; in assay [2] it was 33%; in assay [3] it was 26.4%; in assay [4], 70.6% (active); in assay [6], 73.5% (active).

`Nc1nc(SCc2ccc(F)cc2)c2[nH]cnc2n1`: the growth inhibition was 16.8% in assay [1]; 9.35% in assay [2]; 12.6% in assay [3]; -8.8% in assay [4]; -21.9% in assay [6].

As for `CC12CCC(=O)C=C1CCC1C2C(=O)CC2(C)C1CCC2(O)C(=O)Cn1cc(F)c(=O)[nH]c1=O` (stereo not drawn), the growth inhibition in assay [1] is 12.1%; in assay [2], 9.5%; in assay [3] it was 32.8%; in assay [4] it was 11.9%; in assay [6], 6.5%.
